Laboratory results reported in PubChem BioAssay AID449762 (Southern Research Specialized Biocontainment Screening …, 2010).
About 1,900 (0.58%) of roughly 330,000 compounds were called active. Roughly 4% stayed inconclusive and do not appear here. Cut-off read from the data, not from the text of the source: inconclusive = inhibition above about 70% without an active follow-up result; inactive = below that. A selection follows. Measured potencies and affinities stand elsewhere.

assay: M. tuberculosis growth inhibition, HTS (AID 449762);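 note: bacterial growth assessed after seven days of incubation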; details: M. tuberculosis H37Rv growth inhibition, 7H9 media; at 25 µM; stronger effect = higher value

| SMILES | inhibition |
| --- | --- |
| O=C(O)CCC(=O)Nc1nnc(C(F)(F)F)s1 | 5.81% (inactive) |
| Cc1nnc(NC(=O)CCC(=O)NC2CCCCCCC2)s1 | 2.33% (inactive) |
| CC(=O)c1cccc(S(=O)(=O)NCCC(=O)NC2CCCCCC2)c1 | 2.95% (inactive) |
| CCN(CC)S(=O)(=O)c1ccc(NC(=O)c2ccc(Sc3nncn3C)c([N+](=O)[O-])c2)cc1 | 3.9% (inactive) |
| COCCn1c(O)c(/C=N/NC(=O)CSC(=S)N2CCCC2)c(=O)[nH]c1=S | -6.24% (inactive) |
| CCOc1ccccc1NC(=O)C1CCCN(c2c(CC)c(C)nc3ncnn23)C1 (configuration not stated) | 3.2% (inactive) |
| CCN(c1cccc(C)c1)S(=O)(=O)c1nnc(NC(=O)c2ccco2)s1 | -5.15% (inactive) |
| Cc1csc(NC(=O)c2c(O)c3c(n(CC(C)C)c2=O)CCCC3)n1 | 65.9% (inactive) |
| CC(C)Cn1c2c(c(O)c(C(=O)Nc3nccs3)c1=O)CCCC2 | 8.72% (inactive) |
| CC(=C1C(=O)c2ccccc2C1=O)N1CCN(c2ccc(F)cc2)CC1 | -0.18% (inactive) |
| O=C(O)c1ccccc1SSc1ccccc1C(=O)O | -0.04% (inactive) |
| CCC(Sc1ccccc1C(=O)O)C(=O)O (configuration not stated) | 5.4% (inactive) |
| COc1ccc(CN2CCN(Cc3cccc(Oc4ccccc4)c3)CC2)c(OC)c1OC | 22.7% (inactive) |
| Cn1c(C(=O)N2CCCC(C(=O)NCCCSC3CCCCC3)C2)cc2sccc21 (configuration not stated) | 67.2% (inactive) |
| Cc1cc(C)n2nc(N)c(N=Nc3ccc(Cl)cc3)c2n1 | 5.04% (inactive) |
| Cc1cc(C)n2nc(N)c(N=Nc3ccc4c(c3)OCO4)c2n1 | 1.48% (inactive) |
| CC(C)CNC(=S)N(CCN(C)C)Cc1cc2cc3c(cc2[nH]c1=O)OCCO3 | -7.36% (inactive) |
| COc1ccc(OC)c(NC(=O)CSc2nncc(=O)n2N)c1 | -3.14% (inactive) |
| CC(=O)N1CC(C)Sc2ccc(S(=O)(=O)NC3CCCCC3)cc21 (configuration not stated) | 0.78% (inactive) |
| NC(=O)NCC(=O)N1CCC(C(O)(c2ccccc2)c2ccccc2)CC1 | -4.38% (inactive) |
| COc1ccc(Cc2nnc(SCC(=O)N3CCc4ccccc4C3)o2)cc1 | -4.27% (inactive) |

| SMILES | inhibition |
| --- | --- |
| COc1ccc(-c2nnc(SCC(=O)N3CCCC3)o2)cc1 | -2.88% (inactive) |
| Cc1cccc(C)c1OCCOC(=O)c1cccc(S(=O)(=O)N2CCOCC2)c1 | -2.97% (inactive) |
| COc1cccc(C(=O)OCC(=O)N2CCc3ccccc3C2)c1OC | -0.41% (inactive) |
| Cc1cccc(C(=O)OCC(=O)N2CCCCCC2)c1O | 20.7% (inactive) |
| COc1ccccc1N1CCN(S(=O)(=O)c2ccc(Br)s2)CC1 | -5.24% (inactive) |
| Cn1nc(C(C)(C)C)cc1NC(=O)Nc1ccc(Cl)cc1 | 6.33% (inactive) |
| Cc1c(Cl)cccc1NC(=O)Nc1cc(C(C)(C)C)nn1C | 2.96% (inactive) |
| CC(C)c1ccc(OCC(O)CNC(C)c2ccccc2)cc1 (configuration not stated) | 15.1% (inactive) |
| COc1ccc(OCC(O)CNC(C)c2ccccc2)cc1 (configuration not stated) | -6.83% (inactive) |
| C[C@H](NC(=O)C1CC(=O)N(c2ccc3c(c2)OCCO3)C1)C(=O)NCc1ccco1 (some centres not stated) | 0.57% (inactive) |
| Cc1ccc(-n2nc3c(N4CCC(C(=O)NCCc5ccccc5C)CC4)nnc(C)c3c2C)cc1 | 5.89% (inactive) |
| COc1ccc(-n2nc3c(N4CCC(C(=O)NCc5ccccc5C)CC4)nnc(C)c3c2C)cc1 | 8.33% (inactive) |
| COC(CNC(=O)CNC(=S)N(CCCN1CCOCC1)Cc1cccs1)OC | 12.5% (inactive) |
| Cc1nc(Nc2ccc(Br)cc2Br)c([N+](=O)[O-])c(=O)[nH]1 | 0.85% (inactive) |
| CCc1cc2c(Sc3nc4ccccc4s3)ncnc2s1 | 11.1% (inactive) |
| Cc1sc2ncnc(Sc3nc4ccccc4s3)c2c1C | -4.93% (inactive) |
| Cc1nc(-c2ccc(S(=O)(=O)Oc3ccccc3Cl)s2)cs1 | 4.35% (inactive) |
| O=C(COc1ccc(S(=O)(=O)N2CCOCC2)cc1)N1CCCCCC1 | -3.92% (inactive) |
| COc1ccccc1-c1cc(C(=O)N2CCN(c3ccccc3)CC2)no1 | -4.77% (inactive) |
| COc1ccc(NS(=O)(=O)c2ccc(C)c(C(=O)NNC(=O)c3ccccc3O)c2)cc1 | 5.14% (inactive) |
| CC(C)(C)c1ccc(C(=O)N2CCN(Cc3ccccc3)CC2)cc1 | 4.6% (inactive) |
